The record followed here is ChEMBL document CHEMBL4513216, “Probing the Open Global Health Chemical Diversity Library for Multistage-Active Starting Points for Next-Generation Antimalarials” (ACS Infect Dis, 2020).

In all, about 69,000 compounds went through this assay and about 8,600 (12%) showed an effect of 50% or more. Many of the other results were omitted from the sample, so strong results are more common in it than they were.

In this experiment the test system is Plasmodium berghei. Put plainly: Screen against P. berghei liver stage (PbLuc), transformed with Luciferase, at 10uM. The experiment is classed as functional, HepG2. Conditions: tested at 10 uM.
Take `COC(=O)CNC(=O)c1scnc1C`: the INHIBITION was determined as 2.93%. With `CN(Cc1cnn(C)c1)C(=O)NC1CCC(O)CC1` (stereo unspecified), the INHIBITION was determined as 1.81%. `COCCn1cc2c(n1)C(CNCc1ccco1)OCC2` (stereo unspecified): the INHIBITION is recorded as -11.5%. `Cc1cc(=O)[nH]c(-n2nc(C)c(CCC(=O)Nc3nc(C)cs3)c2C)n1`: the INHIBITION is 68.2%. For the compound `Cc1ccc(-c2nc(CC(=O)NCC(C)N3CCOCC3)cs2)o1` (stereo unspecified), the INHIBITION is on record as 67.5%. For the compound `Cn1cc(CN2CCC(F)(F)C3(CCN(c4cnccn4)C3)C2)cn1` (stereo unspecified), the INHIBITION is -31.5%. Regarding `CS(=O)(=O)N1CCC(NC(=O)COc2ccc(Br)cc2Cl)CC1`, the INHIBITION is given as 45.1%. Consider `CCC1CCCCCN1C(=O)c1nnc2ccccc2c1N` (stereo unspecified), for which the INHIBITION was 40.3%.

As for `Nc1nc2c(c(N3CCSCC3)n1)CCN(Cc1ccccn1)CC2`, the INHIBITION is recorded as 66.5%. Take `Cc1cnn(CCC(=O)N2CCN(c3ccc(C#N)cn3)CC2)c1`: the INHIBITION was 5.9%.

In the case of `O=C(NC1CC1)[C@@H]1CCO[C@@H]2CCN(CC3CCC3)C[C@@H]21`, the INHIBITION was found to be 91%. Take `Cc1ccsc1C(=O)N1CCc2ncc(Cn3cccn3)n2CC1`: the INHIBITION stood at 29.4%.

`Cc1cc(C)nc(C2CCCN2c2ccnc(C)n2)n1` (stereo unspecified): the INHIBITION stood at 7.52%. Under `Cc1nc(C2CCNCC2)cc(N2CCOc3ccccc3C2)n1` stands -55.1%; under `CC(=O)c1ccc(C(=O)NCCCOC(C)c2ccccc2)s1` (stereo unspecified), 29.2%. Under `Cc1cnc(CN2CCOC(CNc3cccnn3)C2)cn1` (stereo unspecified) stands 2.26%; under `CN1CCCN(C[C@@H]2CN(C(=O)CC3CCC3)C[C@@H]2CO)CC1`, -6.91%. As to `COc1ccc(-c2cc3cccn(CC(=O)N4CCOCC4)c-3n2)cc1`, the INHIBITION is reported as -23.4%. On to `CC(C)c1noc(CCC(=O)Nc2cc(C(F)(F)F)c[nH]c2=O)n1`, for which the INHIBITION was 41.5%. As to `CC(C)c1ccc(CN2C(=O)C3(CCNCC3)Nc3ccccc32)cc1`, the INHIBITION amounted to 80.9%. Turning to `CN(C)S(=O)(=O)N1CCN(c2ccnc(N3CCCCC3)n2)CC1`, the INHIBITION came to 43.1%.

Turning to `Cc1nc(C2CCN(S(C)(=O)=O)CC2)nc(N2CCCC2)c1C`, the INHIBITION is reported as 11.25%. As for `CC(C)Cn1cc2nc(N3CCCC(C)C3)[nH]cc-2c1=O` (stereo unspecified), the INHIBITION is -40.4%. In the case of `COCCN1CCC(CN(CC2CCCO2)C(=O)CCC(F)(F)F)CC1` (stereo unspecified), the INHIBITION was 6.67%. In the case of `CN(C(=O)CNc1ccc(C#N)cc1)C1CCN(c2ccccn2)CC1`, the INHIBITION is listed as 11.2%. The figure for `NCc1cnn(-c2ccccc2C(=O)NCc2ccncc2)c1` is 17.1%; for `CC(C)(C)c1cc(=O)n2c(n1)SCC(C(=O)NCc1ccco1)C2` (stereo unspecified) it is 46.1%; for `CC[C@H]1N(Cc2ccc(OC)cc2)CCC[C@]12CCC(=O)N2C` it is 6.27%. `COCCC1COC2(CCN(C(=O)c3ccsc3)CC2)C1` (stereo unspecified): the INHIBITION came to 57.9%. Turning to `Cc1ccccc1NC(=O)Nc1c[nH]c(=O)[nH]c1=O`, the INHIBITION was determined as 35.7%. For `CSCc1noc(CNC(=O)C2CCN(C(=O)C3CCC3)CC2)n1`, the INHIBITION is recorded as 16.7%. Turning to `O=C(c1cc2ccccc2[nH]1)N1CCC(Nc2cccnn2)CC1`, the INHIBITION was 31.2%. Take `CCOCC(O)CN1CCN(C(=O)c2cc(C)ccc2F)CC1` (stereo unspecified): the INHIBITION is listed as -59.4%. For the compound `N#Cc1cccc(C(=O)N2CCCC(C(=O)CCc3ccccc3)C2)c1` (stereo unspecified), the INHIBITION is reported as -8.66%. With `Cc1nn(CC(=O)Nc2ccon2)cc1Br`, the INHIBITION is on record as 20.1%. Regarding `CC(C)N1CCC(c2cc(C(F)(F)F)n3ccnc3n2)CC1`, the INHIBITION was 15.9%. Regarding `CN(C)C[C@H]1OC[C@@H]2CCN(C(=O)Cc3cccs3)C[C@@H]21`, the INHIBITION is recorded as 13.7%.

`CCC(=O)Nc1ncn(Cc2cccnc2)n1`: the INHIBITION came out at 61.2%. Turning to `CC[C@@H]1N(Cc2nccs2)CCC[C@]12CCC(=O)N2CCOC`, the INHIBITION stood at 16.4%.

As for `COCCN1CCCC1c1nccnc1Nc1nccs1` (stereo unspecified), the INHIBITION is 61.9%. In the case of `CC(C)Nc1ncnc2c1CCN(C(=O)CCc1ccccc1)CC2`, the INHIBITION worked out at 61.4%. Regarding `Cc1cc(C)cc(N2CCN(Cc3cccnc3)CC2=O)c1`, the INHIBITION was 41.5%. As to `Cc1nccn1-c1ccc(NC(=O)C2CCCN2Cc2c[nH]cn2)cc1` (stereo unspecified), the INHIBITION was determined as 36.2%. In the case of `CN1CCN(CC2(O)CCCN(C(=O)Cc3cccc(O)c3)CC2)CC1` (stereo unspecified), the INHIBITION is -2.09%. In the case of `Cc1cc(C(=O)CN2C(=O)c3ccccc3CS2(=O)=O)c(C)[nH]1`, the INHIBITION came to 56.4%. Under `CCCn1cc(NC(=O)c2cccc3cccnc23)ccc1=O` stands -1.04%. Under `Cc1ccsc1CNC(=O)Nc1ccn(CCN2CCOCC2)n1` stands 64%; under `CN(C)C(=O)N[C@H]1CN(C2CCOCC2)[C@@H]2CCCO[C@H]12`, 43.8%; under `Cn1cccc1C(=O)NC(C)(C(N)=O)c1cccc(C(F)(F)F)c1` (stereo unspecified), 61.1%. For `CC[C@@H](C)[C@@H](N)C(=O)Nc1cccc(-c2cnc(N)nc2)c1`, the INHIBITION was 17.4%. For `CCc1nc2n(n1)CC(NCc1nc3ccccc3o1)CC2` (stereo unspecified), the INHIBITION is reported as 11.9%.
